Each structure is given as a SMILES string. Among all 1,200 compounds or so, about 290 (24%) were called active. Another 9% or so got no clear call; they are omitted. How the calls were made is not given here. Only a sample is shown. Measured potencies and affinities stand elsewhere.

A short description of the assay: cytotoxicity in EBV lymphoblastoid cells, dose response, cytotoxicity control, cell-based, plate reader, cherry-picks, set 2 (AID 504882). The following applies: EBV lymphoblastoid cells (LCL) viability; series mostly up to 19.5 µM.
In the case of `O=C1CCCCC1Sc1nnc(-c2ccc3c(c2)OCO3)o1` (stereo not drawn), the compound was called inactive.

Consider `COc1ccc(NC(=O)c2cc3ccccc3oc2=O)cc1`, for which the compound was called inactive.

For the compound `COc1ccc(NC(=O)NCCN2CCc3ccccc3C2)cc1`, the compound was classed as inactive.

Regarding `N#Cc1c(NC(=O)CCCC(=O)O)sc2c1CCCCC2`, the compound was classed as inactive.

As for `COC(=O)c1c(NC(=O)c2nn(C)cc2Cl)sc2c1CCCC2`, the call was inactive.

With `NC(=O)c1sc2nc3c(c(-c4ccccc4)c2c1N)CCC3`, the compound was called inactive.

For `Cc1ccc(NC(=O)NNS(=O)(=O)c2ccc(Br)cc2)cc1`, the call was inactive.

On to `O=C(CSc1nc2ccccc2c(=O)n1CCCN1CCOCC1)Nc1ccc(Br)cc1`, for which the call was inactive.

As to `CC(C)(C)c1ccc(C(=O)N2CCC(=O)N(C(CO)Cc3ccccc3)CC2)cc1` (stereo not drawn), the result was inactive.

As for `O=C(N1CCOCC1)N1CCN(S(=O)(=O)c2ccc(Cl)cc2)C1`, the result was inactive.

As to `O=C(O)c1ccc(C=NNC(=O)c2cccc3ccccc23)cc1`, the compound was called inactive.

As to `Cc1cccc(/C=N/NC(=O)CNc2cccc3ccccc23)n1`, the compound was called inactive.

As for `COc1ccc(-c2[nH]ncc2/C=N\NS(=O)(=O)c2ccc(Cl)cc2)cc1`, the compound was called inactive.

Consider `O=[N+]([O-])c1ccc(Cl)c(S(=O)(=O)NCC2CCCO2)c1` (stereo not drawn), for which the outcome was inactive.

For the compound `CCN(c1ccccc1)S(=O)(=O)c1ccc(Cl)c(NC(=O)Nc2ccc(Cl)cc2C#N)c1`, the outcome was inactive.

On to `CCOc1ccc(OCc2cccc(C(=O)N3CCCCCC3)c2)cc1`, for which the result was inactive.

Consider `COc1ccc(C(=O)NCCN2CCOCC2)cc1[N+](=O)[O-]`, for which the compound was classed as inactive.

Regarding `COc1cccc(/C=C2\SC(=S)N(CCC(=O)NCCc3ccc(O)cc3)C2=O)c1`, the outcome was inactive.

In the case of `COc1ccc(C(=O)Nn2c(SCC(=O)c3ccc(Cl)cc3)nc3ccccc3c2=O)cc1`, the outcome was inactive.

With `COc1ccc(C(=O)NCCNc2nc3cc(C)c(C)cc3cc2C)cc1`, the call was inactive.

`COc1ccc(-c2cc3c(=O)n(CC(=O)NCCCN4CCN(Cc5ccccc5)CC4)ncn3n2)cc1`: the compound was classed as inactive.

As to `O=c1[nH]c(Nc2nc3ccccc3o2)nc2c1CCCC2`, the call was inactive.

On to `Cc1cccc(C)c1Nc1nc2ccccc2o1`, for which the compound was called inactive.

With `COc1ccc(-n2c(C)c(C(C)=O)c3cc(OC(C)=O)ccc32)cc1`, the compound was classed as inactive.

With `CC(=O)Nc1ccc(OCCCNC(=O)c2c(-c3ccccc3)noc2C)cc1`, the result was inactive.

`COc1ccccc1NC(=O)Cn1nnc(-c2ccccc2NS(=O)(=O)c2ccccc2)n1`: the call was inactive.

On to `CCN(CC)Cc1cc(Nc2ccnc3cc(Cl)ccc23)ccc1O`, for which the compound was called inactive.

For `O=C1CSC(=S)N1Cc1ccccc1`, the call was inactive.

With `CC(=O)O[C@H]1CC[C@@]2(C)C(=CC[C@H]3[C@@H]4CC[C@H](C(C)=O)[C@@]4(C)CC[C@@H]32)C1`, the outcome was inactive.

`Cc1ccc(N=c2c([N+](=O)[O-])nn(-c3ccc4c(c3)OCCO4)n2O)cc1F`: the result was inactive.

In the case of `COCCNC(=O)C(=O)NCC1OCCN1C(=O)c1ccc(Cl)cc1` (stereo not drawn), the outcome was inactive.

`CCCn1c(C)cc(C(=O)COC(=O)c2ccc[nH]c2=O)c1C`: the compound was called inactive.

For `COc1cc2oc(=O)cc(-c3ccc(-c4ccc(N(C)C)cc4)cc3)c2c(OC)c1OC`, the compound was called inactive.

On to `Cc1nn(CCCC(=O)Nc2cccnc2Cl)c(C)c1[N+](=O)[O-]`, for which the outcome was inactive.

On to `Cc1sc2nc(SCC(=O)OC(C)C)n(C)c(=O)c2c1C`, for which the compound was called inactive.

Take `COCCn1c(C)cc(C(=O)COC(=O)c2n[nH]c3ccccc23)c1C`: the result was inactive.

Consider `Cc1nn(C(C)(C)C)c(C)c1/C=N/OC(=O)Nc1ccc(Cl)c(Cl)c1`, for which the compound was called inactive.

For the compound `CCCCCCCCOC(=O)/C=C/c1c(C)[nH]c(=O)[nH]c1=O`, the call was inactive.

For the compound `COC(=O)c1ccc(COc2ccccc2/C=C/C(=O)c2ccc(OCC(=O)O)cc2)cc1`, the call was inactive.

As to `CC(C)Oc1ccc(C(=O)Nc2nnc(SCC(=O)N3CCOCC3)s2)cc1`, the outcome was inactive.

With `COC(=O)CCNc1ccc2c(c1)OCCO2`, the outcome was inactive.

For the compound `COc1ccc2[nH]c3c(=O)n(CCCCC(=O)N4CCC(C(N)=O)CC4)c(=S)[nH]c3c2c1`, the compound was classed as inactive.

In the case of `Cc1c(/C(O)=C2/C(=O)C(=O)N(CCN3CCOCC3)C2c2ccccn2)cnn1-c1ccccc1` (stereo not drawn), the compound was called inactive.

With `O=[N+]([O-])c1cc(/C=N\O)ccc1Oc1ccc(F)cc1`, the compound was classed as inactive.

As for `CCOc1ccc(Nc2ncnc3ccc([N+](=O)[O-])cc23)cc1`, the result was inactive.

For the compound `O=[N+]([O-])c1ccc(/C=N/Nc2cc(Cl)nc(-c3ccccc3)n2)cc1`, the compound was called inactive.

Turning to `COc1ccc(NC(=O)COC(=O)/C=C/c2ccc(OC)c(S(=O)(=O)N3CCOCC3)c2)cc1`, the call was inactive.

Take `Cc1nc(N)nc(N)c1/C=C/C(C)(C)c1ccc(Cl)cc1`: the outcome was inactive.

Regarding `COc1cc2cc(C(=O)N3CCN(c4ccccc4OC)CC3)[nH]c2cc1OC`, the call was inactive.

As to `Cc1ccc(C(=O)NCCc2cccs2)cc1`, the result was inactive.

Regarding `C=CCN1CCc2cc(O)c(O)cc2C(c2ccccc2)C1` (stereo not drawn), the call was inactive.

Regarding `CCON1C(=O)C2(CCCCC2)C(=O)C12C=CCCC2` (stereo not drawn), the outcome was inactive.

Take `Cc1nc(C)n(C(C)CNC(=O)c2ccco2)n1` (stereo not drawn): the compound was classed as inactive.

`COc1ccc(C(c2sc3nc(C)nn3c2O)N2CCC(C(N)=O)CC2)cc1OC` (stereo not drawn): the compound was called inactive.

Turning to `Cc1cc(C(=O)COc2cccnc2[N+](=O)[O-])c(C)n1-c1ccccc1F`, the result was inactive.

On to `O=C(NCCc1cn2ccccc2n1)C1CCCCC1`, for which the call was inactive.

Turning to `COc1ccc(-c2cc3nc(-c4ccccc4)cc(N4CCCC(O)C4)n3n2)cc1` (stereo not drawn), the compound was classed as inactive.

Regarding `O=C(CCc1ccccc1Cl)N1CCN(S(=O)(=O)c2ccccc2)CC1`, the compound was classed as inactive.

In the case of `CC[C@]1(C(=O)OC)[C@H]2C(=O)N(Cc3ccccc3)C(=O)[C@H]2[C@H]2CN=C(SCc3ccc(Cl)cc3)N21`, the compound was classed as inactive.

On to `CCn1nc(C(=O)Nc2nc(-c3ccccn3)cs2)c2ccccc2c1=O`, for which the compound was called inactive.

Take `CCc1sc(C(=O)Nc2ncccc2O)cc1C`: the outcome was inactive.

For the compound `Cc1ccc2oc(C(=O)Nc3ccc(S(=O)(=O)Nc4onc(C)c4C)cc3)c(C)c2c1`, the compound was classed as inactive.

On to `CCC(C)(C)NC(=O)C(c1ccc(F)cc1)N(CCOC)C(=O)CCC(=O)Nc1nccs1` (stereo not drawn), for which the result was inactive.

Regarding `CCOC(=O)c1c(NC(=O)C2C3CCC(O3)C2C(=O)O)sc(C)c1-c1ccc(F)cc1` (stereo not drawn), the call was inactive.

Consider `CC1CCc2nc(N)c(C#N)c(-c3cccnc3)c2C1` (stereo not drawn), for which the result was inactive.

As for `CCSC1=C(C#N)C(c2ccc(C)o2)CC(=O)N1` (stereo not drawn), the outcome was inactive.

Regarding `Cc1cc(=O)[nH]c(=S)[nH]1`, the result was inactive.

As for `COc1ccc(S(=O)(=O)N2CCN(C(=S)NCC3CCCO3)CC2)cc1OC` (stereo not drawn), the result was inactive.

With `CCOc1ccc(N/C=C/C(=O)c2ccccc2)cc1`, the compound was classed as inactive.

As for `Cc1c(NC(=O)c2cccc(NC(=O)COc3ccccc3C#N)c2)c(=O)n(-c2ccccc2)n1C`, the compound was classed as inactive.

`Cn1cc(S(=O)(=O)N2CCN(C(=O)c3ccco3)CC2)c(=O)n(C)c1=O`: the outcome was inactive.

`CSc1oc(-c2ccc(F)cc2)nc1S(=O)(=O)c1ccc(F)cc1`: the result was inactive.

For `C=CCN1CCN(C(CC(C)C)c2nnnn2CCOC)CC1` (stereo not drawn), the result was inactive.

Values taken from PubChem BioAssay AID504882 (Broad Institute, 2011).
